Results taken from PubChem BioAssay (EPA / NIEHS).
Several values for one entry are separate records, joined by “and”; a condition that tells them apart may be missing. Equal entries are not always repeated. The source holds several records for some structures; these can differ, active in one and inactive in another. Activity calls are given as the source filed them. The calls were made as follows: active = hit-call score of the fitted dose curve at least 0.9, where 1 is the maximum; inactive = score below 0.9.

Assays:
[1] = read-out: Tissue Factor, F3 (gene 2152); assay: BSK_CASM3C_TissueFactor: BioMAP Diversity Plus: CASM3C Assay for Tissue Factor Biomarker Activity (AID 2283052); details: primary human coronary artery smooth muscle cells; actives raise or lower the signal;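 also: cell surface tissue factor protein level read by ELISA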
[2] = read-out: Interferon-gamma inducible Protein 10 (IP10), CXCL10 (gene 3627); assay: BSK_hDFCGF_IP10: BioMAP Diversity Plus: hDFCGF Assay for Interferon-gamma inducible Protein 10 (IP10) Biomarker Activity (AID 2283053); details: primary human foreskin fibroblasts; actives raise or lower the signal
In short: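 IP-10 levels, quantified by ELISA, are taken from human foreskin fibroblast cultures 24 h after chemical treatment, with DMSO serving as negative control and baseline for bidirectional analysis.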

[3] = read-out: Urokinase-type plasminogen activator receptor (uPAR), PLAUR (gene 5329); assay: BSK_CASM3C_uPAR: BioMAP Diversity Plus: CASM3C Assay for Urokinase-type plasminogen activator receptor (uPAR) Biomarker Activity (AID 2283054); details: primary human coronary artery smooth muscle cells; actives raise or lower the signal;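 also: cell-surface uPAR protein level quantified by ELISA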
[4] = read-out: Vascular cell adhesion molecule 1 (VCAM1), VCAM1 (gene 7412); assay: BSK_CASM3C_VCAM1: BioMAP Diversity Plus: CASM3C Assay for Vascular cell adhesion molecule 1 (VCAM1) Biomarker Activity (AID 2283055); details: primary human coronary artery smooth muscle cells; actives raise or lower the signal;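 also: VCAM-1 protein level quantified by ELISA on the cells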
[5] = read-out: Collagen III, COL3A1 (gene 1281); assay: BSK_hDFCGF_CollagenIII: BioMAP Diversity Plus: hDFCGF Assay for Collagen III Biomarker Activity (AID 2283056); details: primary human foreskin fibroblasts; actives raise or lower the signal
In short: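 hDFCGF primary human dermal fibroblasts; 24 h chemical exposure; collagen III by ELISA; bidirectional curve fit vs DMSO baseline (gain or loss of signal).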

[6] = read-out: Epidermal growth factor receptor (EGFR), EGFR (gene 1956); assay: BSK_hDFCGF_EGFR: BioMAP Diversity Plus: hDFCGF Assay for Epidermal growth factor receptor (EGFR) Biomarker Activity (AID 2283057); details: primary human foreskin fibroblasts; actives raise or lower the signal
In short: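 Measured by ELISA: EGFR levels on primary human foreskin fibroblasts 24 h after chemical treatment, analysed relative to DMSO with bidirectional fitting.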

[7] = read-out: Interleukin-8 (IL8), CXCL8 (gene 3576); assay: BSK_hDFCGF_IL8: BioMAP Diversity Plus: hDFCGF Assay for Interleukin-8 (IL8) Biomarker Activity (AID 2283058); details: primary human foreskin fibroblasts; actives raise or lower the signal
In short: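 ELISA read-out of IL-8 from primary human foreskin fibroblast cultures taken 24 h after dosing; values are bidirectional fits relative to DMSO vehicle.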

[8] = BSK_hDFCGF_Proliferation: Cell Proliferation Assessment in the BioMAP Diversity Plus: hDFCGF Assay (AID 2283059); details: primary human foreskin fibroblasts;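 also: curves fitted for both rise and fall of signal versus DMSO baseline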
In short: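 This proliferation readout used SRB total-protein staining of human foreskin fibroblasts […], normalized to DMSO with bidirectional curve fitting.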

[9] = read-out: Macrophage colony-stimulating factor (MCSF), CSF1 (gene 1435); assay: BSK_hDFCGF_MCSF: BioMAP Diversity Plus: hDFCGF Assay for Macrophage colony-stimulating factor (MCSF) Biomarker Activity (AID 2283060); details: primary human foreskin fibroblasts; actives raise or lower the signal
In short: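 ELISA read-out of M-CSF in human dermal foreskin fibroblast cultures, 24 h after chemical dosing; gain or loss of signal fitted bidirectionally relative to DMSO baseline.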

[10] = BSK_hDFCGF_SRB: Viability Assessment in the BioMAP Diversity Plus: hDFCGF Assay (AID 2283061); details: primary human foreskin fibroblasts;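 also: cells exposed to compound for 24 h before the read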
In short: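 Primary human foreskin fibroblasts; 24 h post-dose; fixed 10% TCA, stained 0.1% SRB, A560 read; total protein as overt cytotoxicity measure; curves fit bidirectionally vs DMSO control.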

[11] = read-out: TIMP metallopeptidase inhibitor 1 (TIMP1), TIMP1 (gene 7076); assay: BSK_hDFCGF_TIMP1: BioMAP Diversity Plus: hDFCGF Assay for TIMP metallopeptidase inhibitor 1 (TIMP1) Biomarker Activity (AID 2283062); details: primary human foreskin fibroblasts; actives raise or lower the signal
In short: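 ELISA readout of TIMP-1 from human dermal foreskin fibroblast cultures 24 h post-dosing. Curves were fitted in both directions against DMSO baseline, with SRB total-protein staining in parallel cultures as a cytotoxicity check.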

[12] = read-out: Monokine induced gamma interferon (MIG), CXCL9 (gene 4283); assay: BSK_hDFCGF_MIG: BioMAP Diversity Plus: hDFCGF Assay for Monokine induced gamma interferon (MIG) Biomarker Activity (AID 2283063); details: primary human foreskin fibroblasts; actives raise or lower the signal
In short: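 Fibroblasts (human foreskin, primary) dosed, 24 h, MIG by ELISA; fit bidirectional vs DMSO.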

[13] = read-out: Matrix Metallopeptidase 1 (MMP1), MMP1 (gene 4312); assay: BSK_hDFCGF_MMP1: BioMAP Diversity Plus: hDFCGF Assay for Matrix Metallopeptidase 1 (MMP1) Biomarker Activity (AID 2283064); details: primary human foreskin fibroblasts; actives raise or lower the signal
In short: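 Primary human foreskin fibroblasts exposed to chemicals for 24 h; MMP1 measured by ELISA. Cytotoxicity tracked by SRB staining in parallel cultures; bidirectional fit relative to DMSO.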

[14] = read-out: Vascular cell adhesion molecule 1 (VCAM1), VCAM1 (gene 7412); assay: BSK_hDFCGF_VCAM1: BioMAP Diversity Plus: hDFCGF Assay for Vascular cell adhesion molecule 1 (VCAM1) Biomarker Activity (AID 2283065); details: primary human foreskin fibroblasts; actives raise or lower the signal;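 as to AC50: VCAM-1 protein level quantified by ELISA after 24 h chemical exposure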
In short: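 ELISA read-out of VCAM-1 on human skin fibroblasts, 24 h post-dose; gain or loss of signal fitted bidirectionally against DMSO baseline.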

[15] = read-out: Plasminogen activator inhibitor-1 (PAI1), SERPINE1 (gene 5054); assay: BSK_hDFCGF_PAI1: BioMAP Diversity Plus: hDFCGF Assay for Plasminogen activator inhibitor-1 (PAI1) Biomarker Activity (AID 2283066); details: primary human foreskin fibroblasts; actives raise or lower the signal
In short: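 PAI-1 levels, determined by ELISA, served as the endpoint in human foreskin fibroblast cultures exposed to compound for 24 h, with DMSO as baseline.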

[16] = read-out: Intercellular Adhesion Molecule 1 (ICAM1), ICAM1 (gene 3383); assay: BSK_KF3CT_ICAM1: BioMAP Diversity Plus: KF3CT Assay for Intercellular Adhesion Molecule 1 (ICAM1) Biomarker Activity (AID 2283067); details: primary human keratinocytes with fibroblasts; actives raise or lower the signal
In short: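 ELISA readout of ICAM-1; KF3CT human skin co-culture (keratinocytes + foreskin fibroblasts), 24 h post-dose; gain/loss fit vs DMSO baseline.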

[17] = read-out: Interferon-gamma inducible Protein 10 (IP10), CXCL10 (gene 3627); assay: BSK_KF3CT_IP10: BioMAP Diversity Plus: KF3CT Assay for Interferon-gamma inducible Protein 10 (IP10) Biomarker Activity (AID 2283068); details: primary human keratinocytes with fibroblasts; actives raise or lower the signal
In short: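 Signal is secreted/surface IP-10 by ELISA in a human primary skin co-culture of keratinocytes and foreskin fibroblasts, taken 24 h post-dosing; DMSO served as negative control.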

[18] = BSK_KF3CT_SRB: Viability Assessment in the BioMAP Diversity Plus: KF3CT Assay (AID 2283069); details: primary human keratinocytes with fibroblasts;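 also: total protein by sulforhodamine B staining as a cytotoxicity measure; read 24 h after compound addition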
In short: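 Human keratinocyte and foreskin fibroblast co-culture exposed to chemical for 24 h. Total protein measured in parallel cultures by 0.1% sulforhodamine B staining after 10% TCA fixation, read at 560 nm; bidirectional fit relative to DMSO.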

[19] = read-out: Interleukin-1 alpha (IL1a), IL1A (gene 3552); assay: BSK_KF3CT_IL1a: BioMAP Diversity Plus: KF3CT Assay for Interleukin-1 alpha (IL1a) Biomarker Activity (AID 2283070); details: primary human keratinocytes with fibroblasts; actives raise or lower the signal
In short: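 Primary human keratinocyte plus foreskin fibroblast co-culture, dosed and measured at 24 h in 96-well plates. IL-1a level quantified by ELISA; bidirectional fit relative to DMSO.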

[20] = read-out: TIMP metallopeptidase inhibitor 2 (TIMP2), TIMP2 (gene 7077); assay: BSK_KF3CT_TIMP2: BioMAP Diversity Plus: KF3CT Assay for TIMP metallopeptidase inhibitor 2 (TIMP2) Biomarker Activity (AID 2283071); details: primary human keratinocytes with fibroblasts; actives raise or lower the signal
In short: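 Keratinocyte–fibroblast co-culture, 24 h exposure; TIMP-2 ELISA, DMSO-normalised bidirectional fit. Parallel SRB (0.1%, TCA-fixed, 560 nm) total-protein staining gauges cytotoxicity.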

Measured: AC50

Oc1ccc(C(c2ccc(O)cc2)C(Cl)(Cl)Cl)cc1
inactive: [1] | [4]
active: [2] 23.8 µM | [3] 11.3 µM | [5] 11.7 µM | [6] 13.3 µM | [7] 31.3 µM | [8] 13.5 µM | [9] 21.5 µM | [10] 29.3 µM | [11] 14.5 µM | [12] 26.7 µM | [13] 29.7 µM | [14] 20 µM | [15] 25.4 µM | [16] 36.4 µM | [17] 33.2 µM | [18] 24.1 µM | [19] 32.9 µM | [20] 20.7 µM

CCC(C)OC(=O)N1CCCCC1CCO (centres undefined)
not listed: [6] | [11]
inactive: all other assays above

O=C(c1ccccc1)C1CCCCC1
inactive: all assays above

N#CSCSc1nc2ccccc2s1
inactive: [1] | [7] | [18]
active: [1] 1.85 µM | [2] 1.49 µM and 227 nM | [3] 5.35 µM and 30 µM | [4] 6.34 µM and 27.7 µM | [5] 1.19 µM and 424 nM | [7] 2.43 µM | [8] 632 nM and 148 nM | [10] 1.08 µM and 155 nM | [11] 1.63 µM and 148 nM | [12] 1.67 µM and 1.3 µM | [13] 1.82 µM and 1.61 µM | [14] 1.37 µM and 460 nM | [15] 1.72 µM and 627 nM | [16] 7.09 µM and 10.6 µM | [17] 7.03 µM and 11.6 µM | [18] 5.31 µM | [19] 7.76 µM and 11.4 µM | [20] 4.19 µM and 10.2 µM

Cc1nn(C)c(Oc2ccccc2)c1C=NOCc1ccc(C(=O)OC(C)(C)C)cc1
inactive: [1] | [3] | [4] | [7] | [12] | [16] | [18] | [19] | [20]
active: [2] 27.9 µM | [5] 4.21 µM | [6] 3.95 µM | [8] 6.94 µM | [9] 18.8 µM | [10] 15.4 µM | [13] 34.5 µM | [14] 13.9 µM | [15] 24.2 µM | [17] 13 µM

C[C@]12CC[C@@H]3c4ccc(O)cc4C[C@@H](CCCCCCCCCS(=O)CCCC(F)(F)C(F)(F)F)[C@H]3[C@@H]1CC[C@@H]2O (some centres undefined)
active: [8] 4.75 µM | [15] 1.64 µM
not listed: [9] | [11]
inactive: all other assays above

S=C(S)NCCNC(=S)S.[Mn+2].[S-]C([S-])=NCCN=C([S-])[S-].[Zn+2]
active: [1] 4.17 µM [middle of 4 runs] | [2] 10.4 µM | [14] 5.37 µM and 12.4 µM
inactive: [1] | [2] | [3] | [4] | [5] | [7] | [10] | [12] | [13] | [14] | [15] | [16] | [17] | [18] | [19] | [20]

COCCO
active: [19] 0.8 µM
inactive: [1] | [2] | [3] | [4] | [5] | [7] | [8] | [9] | [10] | [12] | [13] | [14] | [15] | [16] | [17] | [18] | [19] | [20]

CCOC(=O)c1ccc(O)cc1
not listed: [9] | [11]
inactive: all other assays above

CN(C)C(=O)Nc1ccc(Cl)c(Cl)c1
not listed: [9] | [11]
inactive: all other assays above

CSC(=O)c1cccc2nnsc12
not listed: [9] | [11]
inactive: all other assays above

S=C([S-])NCCNC(=S)[S-].[Mn+2]
active: [2] 30.7 µM | [5] 29.1 µM | [6] 0.149 µM | [8] 8.5 µM | [12] 32.4 µM | [13] 4.73 µM | [15] 16.4 µM | [17] 27.4 µM
not listed: [9] | [11] | [14] | [16]
inactive: all other assays above
